From PubChem BioAssay
KB-V1 MDR tox: qHTS assay for MDR1-selective chemotherapeutics: Primary screen using the drug-selected MDR subline cells KB-V1 | KB-V1 MDR cells viability, CellTiter-Glo, 72 h | Potency, µM (top dose mostly 46.1 µM), most hits filed as cytotoxic | hit rate 3.4% among 400,000; note: % is set by controls: 0 for no effect and ±100 for the full control effect; nearly all actives have a fitted effect of over 60% in size
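qHTS viability screen in drug-selected KB-V1 MDR cells: 72 h compound treatment at 37 degrees C, ATP luminescence end point.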
HT1080 IDH1KD tx: qHTS for induction of synthetic lethality in tumor cells producing 2HG: qHTS for the HT-1080-IDH1KD cell line | HT-1080 IDH1 knockdown viability, ATP luminescence, 48 h | Potency, µM (titrated, usually from 46.1 µM), without a hit: at the top dose activity, negative = toxicity, usual class: cytotoxic | hit rate 2% among 360,000 | AID 686971, 2013;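 note: 0% = DMSO wells and -100% = cell-free medium wells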
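In this qHTS, HT-1080 cells depleted of IDH1 are exposed for 48 h at 37 °C to compound titrations. Toxicity is scored from CellTiter-Glo luminescence, with DMSO as full viability and medium alone as none.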
HT1080NT lethal: qHTS for induction of synthetic lethality in tumor cells producing 2HG: qHTS for the HT-1080-NT fibrosarcoma cell line; Potency, µM (top dose mostly 46.1 µM), for inactives: at the top dose activity, negative = less viability, usual class: cytotoxic; HT-1080-NT fibrosarcoma viability, CellTiter-Glo ATP luminescence, 48 h; hit rate 1.6% among 360,000; AID 686970, 2013;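 note: NT is the 2HG producing partner of a matched IDH1 knockdown line; 0% = DMSO-treated cells and -100% = media-only wells without cells; nearly all actives have a fitted effect of over 55% in size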
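Luminescent CellTiter-Glo readout after 48 hours of compound exposure at 37 degrees C defined viability of HT-1080-NT cells. Activity was normalized to DMSO wells and cell-free media wells; concentration-response curves were fitted and assigned curve classes.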
KB-3-1 tox: qHTS assay for MDR1-selective chemotherapeutics: Primary screen using the parental adenocarcinoma cell KB-3-1. AID 1347075, 2019. hit rate 1.4% among 400,000. KB-3-1 viability, CellTiter-Glo ATP luminescence, 72 h. Potency, µM (titrated, usually from 46.1 µM), most hits filed as cytotoxic; note: % is set by controls: 0 for no effect and ±100 for the full control effect; nearly all actives have a fitted effect of over 60% in size
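Cytotoxicity in the drug-sensitive parental line KB-3-1 was scored as loss of CellTiter-Glo luminescence following 72 h incubation with compound. Values come from curve fitting of normalized concentration-response data.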
SW480 rerep: A quantitative high throughput screen for small molecules that induce DNA re-replication in SW480 colon adenocarcinoma cells; hit rate 1.8% among 340,000; Potency, µM (highest dose often 46.1 µM), for the others: top-dose re-replication activation, usual class: activators; SW480 DNA re-replication, Hoechst DNA content imaging, 48 h; note: % of control where 0% means no effect; nearly all actives have a fitted effect of over 55% in size
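Image-based read-out: total Hoechst fluorescence of nuclei (405 nm excitation, 500-530 nm emission), with hits raising the fraction of high-intensity nuclei. SW480 colon cells incubated 48 hr with compounds at 37 C.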
MCF10A rereplic: A quantitative high throughput screen for small molecules that induce DNA re-replication in MCF 10a normal breast cells | hit rate 2.9% among 350,000 | MCF 10A DNA re-replication, Hoechst nuclear intensity, 48 h | AID 624296, 2012 | Potency, µM (top dose mostly 46.1 µM), inactives show at the top dose activity, positive = re-replication, usual class: activators; note: % of control where 0% means no effect; nearly all actives have a fitted effect of over 50% in size
* = called active by the depositor; i = inactive; ? = inconclusive; . = not tested or not shown; ! = repeats disagree; [ ] = another dose, or the depositor's remark. Hits are enriched below; roughly 7.9% of the tested compounds scored in any of these assays. Calls come from the whole dose curve; as a rule, active = well fitted curve in the direction sought with a large enough effect; inconclusive = small, poorly fitted or top-dose-only effect, or another doubt; inactive = no such curve, though single readings can be large; an effect the other way counts as inactive or inconclusive. Potency is the fitted concentration of half-maximal effect.

SMILES	KB-V1 MDR tox	HT1080 IDH1KD tx	HT1080NT lethal	KB-3-1 tox	SW480 rerep	MCF10A rereplic
Cc1ccc(NC(=O)c2cc(NC(=O)c3ccccc3C(=O)O)ccc2N2CCCCC2)cc1	i	2.9%	-6.5%	i	-14.7%	-54.1%
Cc1ccc(NC(=O)c2cccc(NC(=O)/C=C/c3ccco3)c2)cc1C	?	-22.9%	-4.3%	?	3.8%	?
Cc1ccc(S(=O)(=O)N2CCCCC2CCNC(=O)C(=O)NCCc2ccco2)cc1 (centres undefined)	6.51µM*	18.4µM*	10.3µM*	5.17µM*	6.51µM*	3.66µM*
COc1ccc(CCNC(=O)C(=O)NCC2OCCN2S(=O)(=O)c2ccc(Br)cc2)cc1OC (centres undefined)	i	-4.5%	0.2%	i	1.9%	6.7%
O=c1c(Cc2ccc(Cl)cc2)c(O)ccn1Cc1ccccc1	i	-0.6%	-2.3%	i	-3.3%	4.6%
CCc1cc(=O)oc2cc(C)cc(OCC(=O)NCC(O)c3ccccc3)c12 (centres undefined)	i	-2.1%	0.1%	i	?	5.9%
Cc1cc(N2CCOCC2)ccc1/C=C1\NC(=O)N(Cc2ccccc2F)C1=O	?	3.2%	1.3%	i	7.3%	5.17µM*
CCOC(=O)CNC(c1ccccc1)c1cc(Br)ccc1NC(=O)CCN1CCOCC1 (centres undefined)	?	-4.5%	-29.3%	i	106.6%	10.3µM*
COc1cccc(Nc2c3c(nc4c(-c5ccccc5)c(C)nn24)CCC3)c1	18.4µM*	-4.6%	13.8%	?	?	20.6µM*
COc1ccc(S(=O)(=O)Oc2cccc(/C=N/N=C3/NC(=O)C(CC(=O)O)S3)c2)cc1 (centres undefined)	i	6.8%	-2.5%	i	6.51µM*	-17.2%
COc1ccc(/C=C2\SC(=O)N(CCNC(=O)C3CCN(S(=O)(=O)c4cccs4)CC3)C2=O)cc1	14.6µM*	0.5%	3.0%	i	-15.1%	-7.0%
Clc1nnc(N/N=C/c2ccccc2)c2ccccc12	?	?	?	?	?	18.4µM*
Nc1[nH]n2c(=O)c3c(nc2c1N=Nc1ccccc1)CCCC3	13µM*	-22.9%	-13.3%	11.6µM*	12.5%	?
O=C(CCCc1ccccc1)NCCc1ccccc1	i	6.2%	0.2%	i	-1.4%	-0.4%
Cc1ccc(CNC(=O)Cn2nnc(C(=O)Nc3cccc(C)c3C)c2N)cc1	i	?	?	i	-0.3%	-3.7%
O=C(NCc1ccc(F)cc1)C1CCN(S(=O)(=O)N2CCCCC2)CC1	i	7.7%	-0.2%	i	-15.2%	4.6%
Cc1ccc(Cn2ncc3c(N4CCN(Cc5ccc(Cl)cc5)CC4)ncnc32)cc1	2.59µM*	-12.0%	-2.3%	?	11.1%	?
COC(=O)c1c(C)cccc1C1CN=NC12Cc1ccccc1C2=O (centres undefined)	20.6µM*	-1.8%	0.3%	i	-4.2%	-5.3%
COc1ccccc1[C@@H]1C(c2ccccc2)=NN(c2ccc(Br)cc2)[C@H]1C(=O)N1CCOC1=O	i	-7.3%	-4.5%	i	?	3.26µM*
O=C1c2cccc3c([N+](=O)[O-])ccc(c23)C(=O)N1c1ccc(Cl)cn1	i	1.58µM*	4.47µM*	i	4.11µM*	?
CCC(C)NC(=O)c1ccc2c(c1)N=C(C)c1cc(C)ccc1S2 (centres undefined)	i	.	.	5.17µM*	.	.
C=CCn1c(C)cc(C(=O)CSc2nnc(Cc3ccccc3)o2)c1C	i	17.7%	19.0%	i	9.5%	22.9%
Cc1ccccc1Cn1nnc(C(=O)Nc2cccc(C)c2C)c1N	13µM*	-3.2%	-9.6%	?	3.1%	14.6µM*
CCN(CC)S(=O)(=O)c1ccc2c(c1)nc(CCC(=O)Nc1ccc3c(c1)OCO3)n2CC	14.6µM*	2.5%	-3.9%	i	-5.0%	2.3%
CCc1ccccc1NC(=O)CNC(=O)c1cccc(S(=O)(=O)N2CCN(Cc3ccccc3)CC2)c1	16.4µM*	-0.3%	-2.0%	?	5.4%	7.7%
SMILES	KB-V1 MDR tox	HT1080 IDH1KD tx	HT1080NT lethal	KB-3-1 tox	SW480 rerep	MCF10A rereplic
C[C@]1(O)CC(=O)C=C[C@H]1Nc1ccccc1	i	?	20.6µM*	?	?	?
Cc1ccc2c(CC(=O)Nc3ccc(N4CCN(C)CC4)cc3C)coc2c1	?	-13.8%	-2.3%	?	?	?
C=CCn1c(-c2ccc(OC)c(OC)c2)n[nH]c1=S	16.4µM*	11.2%	5.6%	?	-3.2%	-3.0%
O=C(Nc1nnc(SCCC2OCCO2)s1)C1CC(=O)N(c2ccccc2)C1 (centres undefined)	i	-2.9%	0.0%	i	-4.8%	3.8%
O=C(CSc1n[nH]c(=O)n1C1CC1)c1c[nH]c2ccccc12	i	3.8%	4.5%	i	-10.0%	13.1%
Cc1ccc(NC(=O)CN(C)C(=O)c2ccc(NS(=O)(=O)c3cccc([N+](=O)[O-])c3)cc2)cc1	i	-0.9%	-8.0%	i	1.9%	-6.8%
Cn1cc([N+](=O)[O-])c(C(=O)Nc2nccs2)n1	i	?	?	i	?	4.61µM*
CSCCC(NC(=O)c1ccccc1)C(=O)N1CCN(C(=O)c2ccccc2)CC1 (centres undefined)	i	-2.5%	-2.7%[9.24 µM]	i	-8.4%	-2.0%
O=C(NCC(F)(F)F)c1cc2c(c(-c3cccc(-c4ccccc4F)c3)n1)[C@H](CCO)N(C(=O)CC1CC1)C2	16.4µM*	?	?	?	.	.
CCN(CC)c1cc(C)c2cc(NC(=O)c3ccc(Br)o3)ccc2n1	?	-21.9%	-15.4%	?	?	9.2µM*
CCOC(=O)c1ccc(NS(=O)(=O)c2cn(C)cn2)cc1	i	0.1%	0.3%	i	5.8%	?
COC(=O)c1c(NC(=O)c2ccccc2)sc(C(=O)c2ccccc2)c1C	?	?	?	?	1.7%	6.51µM*
O=C1CC(c2ccc(F)cc2)CC2=C1C=Nc1ccccc1N2 (centres undefined)	?	?	?	?	2.2%	?
CNC(=O)c1cc2c(=O)n3cc(C)ccc3nc2n(C(C)C)c1=N	i	9.4%	-1.4%	i	?	7.08µM*
COc1ccc(-c2[nH]c(-c3ccccc3)nc2SCC(=O)NCc2ccco2)cc1OC	?	-10.2%	0.0%	i	1.3%	2.5%
O=C(C[N+]1(CC#Cc2ccccc2)CCCCC1)c1ccccc1	i	-7.0%	1.7%	i	3.4%	-8.7%
Cn1cc([N+](=O)[O-])c(C(=O)Nc2ccc(Br)cn2)n1	?	7.08µM*	11.2µM*	?	?	?
